Laboratory results from PubChem BioAssay (NCI).
The panel holds about 79,000 compounds, 15% with a hit somewhere; the sample as a whole holds those more often. The source made the active and inactive calls. No stated cut-off is given here; in the data, active means growth inhibition above about 70%; inactive means the rest.

Columns and labels:
[1] = NCI Yeast Anticancer Drug Screen. Data for the rad52 strain (AID 147);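 further: 0% = growth of vehicle-treated control cultures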; details: S. cerevisiae rad52 mutant growth inhibition, hits give high values
Summary of the method: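 Growth of repair-deficient yeast cells was compared between compound-treated and vehicle-treated cultures to give percent inhibition.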

[2] = NCI Yeast Anticancer Drug Screen. Data for the wt1 strain (AID 149);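 further: 0% = growth of vehicle-treated wt1 cultures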; details: S. cerevisiae wt1 strain (SPY 50644) growth inhibition, hits give high values
Summary of the method: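 Using yeast strain wt1, compound-induced growth inhibition was determined against vehicle-treated cultures.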

[3] = NCI Yeast Anticancer Drug Screen. Data for the rad50EPP+ strain (AID 151);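 further: 0% = growth of vehicle-treated control cultures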; details: S. cerevisiae rad50 mutant strain, hits give high values
Summary of the method: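 Measured: growth inhibition of rad50EPP+ yeast. Reference: vehicle-treated controls. Screen uses strains with defined genetic alterations in DNA damage repair or cell cycle control.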

[4] = NCI Yeast Anticancer Drug Screen. Data for the mgt1 strain (AID 153); details: S. cerevisiae mgt1 mutant growth inhibition, hits give high values
Summary of the method: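 Compounds were applied to mgt1 mutant yeast, and growth was then compared against vehicle-treated control cultures to give percent inhibition.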

[5] = NCI Yeast Anticancer Drug Screen. Data for the rad50 strain (AID 155);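 further: 0% = growth of vehicle-only cultures of the same strain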; details: S. cerevisiae rad50 strain growth inhibition, hits give high values
Summary of the method: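 Relative growth inhibition (compound vs vehicle) was measured in yeast with a defined repair-gene alteration.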

[6] = NCI Yeast Anticancer Drug Screen. Data for the mec2-1 strain (AID 157); details: S. cerevisiae mec2-1 strain, hits give high values
Summary of the method: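 Compounds were applied to mec2-1 yeast cells. Their growth was then compared with that of vehicle-treated cultures to give growth inhibition.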

[7] = NCI Yeast Anticancer Drug Screen. Data for the rad14 strain (AID 159);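 further: 0% = growth of vehicle-treated control cultures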; details: S. cerevisiae rad14 strain growth inhibition, hits give high values
Summary of the method: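 Screen for anticancer potential: a yeast strain altered in DNA damage repair is grown with compound, and reduced growth is quantified against vehicle controls.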

[8] = NCI Yeast Anticancer Drug Screen. Data for the sgs1 mgt1 strain (AID 161);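 further: 0% = growth of cultures given vehicle only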; details: S. cerevisiae sgs1 mgt1 strain, hits give high values
Summary of the method: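 Growth of a repair-deficient yeast mutant was monitored after compound treatment and expressed as inhibition relative to vehicle-treated cultures.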

[9] = NCI Yeast Anticancer Drug Screen. Data for the CLN2oe strain (AID 163);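 further: 0% = growth of vehicle-only control cultures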; details: S. cerevisiae CLN2oe strain, hits give high values
Summary of the method: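 Cells of an engineered yeast line with disturbed cell-cycle regulation are treated with compound. Inhibition of growth is then calculated relative to the vehicle-treated reference.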

[10] = NCI Yeast Anticancer Drug Screen. Data for the cln2 rad14 strain (AID 165);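 further: 0% = growth equal to vehicle treated cultures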; details: S. cerevisiae cln2 rad14 strain, hits give high values
Summary of the method: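 Strain: cln2 rad14 yeast, altered in cell cycle control and DNA damage repair. Read-out: growth inhibition vs vehicle.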

[11] = NCI Yeast Anticancer Drug Screen. Data for the bub3 strain (AID 167); details: S. cerevisiae bub3 mutant strain, hits give high values
Summary of the method: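 Screening used yeast with an engineered genetic alteration affecting cell cycle control. Compound-exposed cultures were compared with vehicle cultures, and reduced growth was taken as inhibition.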

[12] = NCI Yeast Anticancer Drug Screen. Data for the wt2 strain (AID 169);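 further: 0% = growth of vehicle-treated yeast cultures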; details: S. cerevisiae wt2 strain growth inhibition, hits give high values
Summary of the method: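 Growth of compound-treated yeast is measured and expressed as inhibition relative to vehicle-only controls.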

[13] = NCI Yeast Anticancer Drug Screen. Data for the mlh1 strain (AID 171);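 further: 0% = growth of vehicle-treated control cultures of the same strain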; details: S. cerevisiae mlh1 strain growth inhibition, hits give high values
Summary of the method: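 Test agents were incubated with yeast bearing a defined DNA damage repair or cell cycle control alteration; values are growth inhibition normalised to vehicle-treated cultures.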

[14] = NCI Yeast Anticancer Drug Screen. Data for the sgs1 strain (AID 173);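 further: 0% = growth of vehicle-only control cultures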; details: S. cerevisiae sgs1 mutant, hits give high values
Summary of the method: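 Strain with an altered DNA repair or cell cycle pathway exposed to compound. Growth then measured. Value = inhibition versus vehicle control.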

[15] = NCI Yeast Anticancer Drug Screen. Data for the mlh1 rad18 strain (AID 175); details: S. cerevisiae mlh1 rad18 strain growth inhibition, hits give high values
Summary of the method: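 A repair-deficient yeast strain is exposed to test compound, and growth is scored relative to vehicle-treated controls.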

[16] = NCI Yeast Anticancer Drug Screen. Data for the rad18 strain (AID 177); details: S. cerevisiae rad18 mutant growth inhibition, hits give high values
Summary of the method: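 DNA-repair-defective yeast; compound treatment; growth inhibition scored against vehicle.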

[17] = at 5.0 µM (retest, dose inferred, filed as 0.5)
[18] = at 50.0 µM (retest, dose inferred, filed as 5.0)

Measured: growth inhibition

O=C(CN(c1ccccc1)c1ccccc1)n1nnc2ccccc21
inactive: [1]; at 1.2 µM 18% | [1]; at 3.7 µM 20% | [1]; at 11.0 µM 14% | [1]; at 33.0 µM 39% | [2]; at 1.2 µM 10% | [2]; at 3.7 µM -11% | [2]; at 11.0 µM -19% | [2]; at 33.0 µM 0% | [3]; at 1.2 µM 15% | [3]; at 3.7 µM 7% | [3]; at 11.0 µM 15% | [3]; at 33.0 µM 42% | [4]; at 1.2 µM 6% | [4]; at 3.7 µM -20% | [4]; at 11.0 µM -10% | [4]; at 33.0 µM 9% | [5]; at 1.2 µM -9% | [5]; at 3.7 µM -7% | [5]; [17] -1% | [5]; at 11.0 µM 14% | [5]; at 33.0 µM 28% | [6]; at 1.2 µM -9% | [6]; at 3.7 µM 0% | [6]; [17] -6% | [6]; at 11.0 µM 13% | [6]; at 33.0 µM 23% | [6]; [18] 23% | [7]; at 1.2 µM -19% | [7]; at 3.7 µM -18% | [7]; at 11.0 µM -18% | [7]; at 33.0 µM 2% | [8]; [17] -15% | [8]; [18] 36% | [8]; at 50.0 µM 47.7% | [9]; at 1.2 µM 8% | [9]; at 3.7 µM -9% | [9]; at 11.0 µM -9% | [9]; at 33.0 µM 4% | [9]; at 100.0 µM 69% | [10]; [17] -2% | [10]; [18] -29% | [10]; at 50.0 µM 52.2% | [11]; at 1.2 µM -21% | [11]; at 3.7 µM -19% | [11]; [17] -42% | [11]; at 11.0 µM -35% | [11]; at 33.0 µM -19% | [12]; at 1.2 µM -7% | [12]; at 3.7 µM 8% | [12]; at 11.0 µM -6% | [12]; at 33.0 µM 6% | [13]; at 1.2 µM 9% | [13]; at 3.7 µM 6% | [13]; at 11.0 µM 13% | [13]; at 33.0 µM 36% | [14]; at 1.2 µM 19% | [14]; at 3.7 µM 16% | [14]; at 11.0 µM 14% | [14]; at 33.0 µM 32% | [15]; [17] -21% | [16]; at 1.2 µM 6% | [16]; at 3.7 µM 14% | [16]; at 11.0 µM 6% | [16]; at 33.0 µM 30%
active: [1]; at 100.0 µM 85% | [2]; at 100.0 µM 82% | [3]; at 100.0 µM 71% | [4]; at 100.0 µM 88% | [5]; [18] 76% | [5]; at 50.0 µM 74.5% | [5]; at 100.0 µM 84% | [6]; at 50.0 µM 78.6% | [6]; at 100.0 µM 85% | [7]; at 100.0 µM 85% | [11]; [18] 84% | [11]; at 50.0 µM 74.4% | [11]; at 100.0 µM 76% | [12]; at 100.0 µM 80% | [13]; at 100.0 µM 86% | [14]; at 100.0 µM 90% | [15]; [18] 87% | [15]; at 50.0 µM 70.2% | [16]; at 100.0 µM 90%

CC1(C)OC(=O)C(=Cc2ccc([N+](=O)[O-])s2)C(=O)O1
active: [1]; at 100.0 µM 98% | [3]; at 33.0 µM 86% | [3]; at 100.0 µM 88% | [4]; at 33.0 µM 95% | [5]; [18] 89% | [5]; at 100.0 µM 98% | [6]; [18] 99% | [6]; at 50.0 µM 89.3% | [6]; at 100.0 µM 70% | [7]; at 100.0 µM 99% | [8]; [18] 100% | [8]; at 50.0 µM 90% | [9]; at 100.0 µM 97% | [10]; [18] 81% | [11]; [18] 100% | [11]; at 50.0 µM 85% | [12]; at 100.0 µM 71% | [13]; at 100.0 µM 71% | [14]; at 100.0 µM 98% | [15]; at 50.0 µM 92.3% | [16]; at 33.0 µM 85%
inactive: [1]; at 1.2 µM -17% | [1]; at 3.7 µM -35% | [1]; at 11.0 µM -31% | [1]; at 33.0 µM -14% | [2]; at 1.2 µM -28% | [2]; at 3.7 µM -33% | [2]; at 11.0 µM -14% | [2]; at 33.0 µM 32% | [2]; at 100.0 µM 35% | [3]; at 1.2 µM -17% | [3]; at 3.7 µM -20% | [3]; at 11.0 µM -2% | [4]; at 1.2 µM -8% | [4]; at 3.7 µM 15% | [4]; at 11.0 µM 26% | [4]; at 100.0 µM 50% | [5]; at 1.2 µM -9% | [5]; at 3.7 µM -7% | [5]; [17] 28% | [5]; at 11.0 µM -13% | [5]; at 33.0 µM -6% | [5]; at 50.0 µM 68.6% | [6]; at 1.2 µM -28% | [6]; at 3.7 µM -5% | [6]; [17] 23% | [6]; at 11.0 µM -23% | [6]; at 33.0 µM 12% | [7]; at 1.2 µM -12% | [7]; at 3.7 µM -5% | [7]; at 11.0 µM 2% | [7]; at 33.0 µM 9% | [8]; [17] 56% | [9]; at 1.2 µM 14% | [9]; at 3.7 µM 26% | [9]; at 11.0 µM 29% | [9]; at 33.0 µM 63% | [10]; [17] 47% | [10]; at 50.0 µM 30.8% | [11]; at 1.2 µM -18% | [11]; at 3.7 µM -13% | [11]; [17] 48% | [11]; at 11.0 µM -8% | [11]; at 33.0 µM 60% | [11]; at 100.0 µM 5% | [12]; at 1.2 µM 0% | [12]; at 3.7 µM -9% | [12]; at 11.0 µM -7% | [12]; at 33.0 µM 62% | [13]; at 1.2 µM -28% | [13]; at 3.7 µM -24% | [13]; at 11.0 µM -33% | [13]; at 33.0 µM 38% | [14]; at 1.2 µM -31% | [14]; at 3.7 µM -25% | [14]; at 11.0 µM -15% | [14]; at 33.0 µM 48% | [15]; [17] 10% | [15]; [18] 51% | [16]; at 1.2 µM 10% | [16]; at 3.7 µM 21% | [16]; at 11.0 µM 32% | [16]; at 100.0 µM 69%
